Screens: PubChem, several laboratories
ROCK2 inh: inhibitors of human Rho kinase 2; 60,000 compounds, 0.35% hits; O75116; AID 604; purified ROCK2, Kinase-Glo ATP depletion luminescence; inhibition, % at 6 µM;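 active = inhibition above the screen-wide mean inhibition plus 3 SD, cut at about 18% in these data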;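 note: plate controls were DMSO wells for no effect and Y-27632 control wells after no-enzyme background subtraction for full effect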
D1 mod: D1 dopamine receptor (human) allosteric modulation. P21728. HEK293 D1, CRE-luciferase, dopamine EC30 potentiation; actives deviate in either direction. B-score at 10 µM. 58,000 compounds, 5.9% hits;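 active = luminescence count or its row- and column-corrected plate score outside the 99.7% band of the plate's sample wells, on either side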
DAT uptake mod: modulates human dopamine transporter uptake under cocaine | AID 449768 | B-score at 10 µM | LLC-PK1 hDAT cells, [14C]-dopamine uptake with cocaine IC80; actives deviate in either direction | 110,000 compounds, 1.3% hits;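 active = Z score or B-score, a plate-position-corrected score, falls beyond the plate's 99.7% confidence bounds, in either direction; inactive = both scores lie inside the 99.7% bounds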;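 note: scored against the spread of the other compound wells on the same plate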
Target sequence (Q01959 whole entry, looked up): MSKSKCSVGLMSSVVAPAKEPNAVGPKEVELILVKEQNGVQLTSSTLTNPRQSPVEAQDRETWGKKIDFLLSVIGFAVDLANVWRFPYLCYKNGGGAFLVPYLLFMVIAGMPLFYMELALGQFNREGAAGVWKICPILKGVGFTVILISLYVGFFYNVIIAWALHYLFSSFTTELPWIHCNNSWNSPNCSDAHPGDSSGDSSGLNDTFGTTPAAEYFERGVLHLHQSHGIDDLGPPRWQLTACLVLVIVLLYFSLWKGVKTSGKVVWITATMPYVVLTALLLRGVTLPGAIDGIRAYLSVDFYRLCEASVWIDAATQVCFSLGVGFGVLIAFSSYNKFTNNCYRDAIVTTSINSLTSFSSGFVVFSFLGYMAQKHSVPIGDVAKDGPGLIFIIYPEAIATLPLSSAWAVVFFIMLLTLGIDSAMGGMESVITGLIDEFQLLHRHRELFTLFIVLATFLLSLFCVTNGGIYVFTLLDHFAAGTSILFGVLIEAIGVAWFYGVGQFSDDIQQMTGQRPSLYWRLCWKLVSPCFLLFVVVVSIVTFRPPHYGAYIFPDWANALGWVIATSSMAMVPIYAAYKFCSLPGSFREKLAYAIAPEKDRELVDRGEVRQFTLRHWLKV
JNK3 blocker: JNK3 (human) kinase inhibition | P53779 | purified JNK3 kinase activity, HTS | inhibition, % at 8 µM | 60,000 compounds, 0.61% hits; in the data active = inhibition above about 17%;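 note: 0% = DMSO and 100% = reference inhibitor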
PKA inh: PKA (human) kinase inhibition. inhibition, % at 6 µM. 65,000 compounds, 0.1% hits. PKA Kemptide phosphorylation, Kinase-Glo ATP luminescence. P17612;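 active = inhibition above the screen-wide mean inhibition plus 3 SD, cut at about 21% in these data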
Starred values were filed as active, the others as inactive; / = no result shown. This excerpt belongs to a sample that is enriched for hits.

SMILES	ROCK2 inh	D1 mod	DAT uptake mod	JNK3 blocker	PKA inh
C=CCn1c(CCCNC(=O)C(C)(C)C)nc2ccccc21	4	-0.051	0.21	-6	9
Nc1cccc(-c2nc3ccc(N)cc3s2)c1	-15	-4.7*	1.3	-3	-6
O=c1c2ccccc2cnn1-c1nc2ccccc2s1	-10	-4.5*	/	0	-22
COc1cccc(NC(=O)C2CCCN(S(=O)(=O)c3ccc(-n4cnnn4)cc3)C2)c1 (configuration not stated)	10	-4.1*	0.88	-2	8
CC(C)OCCCNC(=O)CN1CCN(Cc2ccccc2Cl)C1=O	/	-0.44	-1.2	/	8
CCN(CC)C(=O)CSc1nc2sc(C)c(C)c2c(=O)[nH]1	4	/	3.5*	-5	4
CCCCNc1ncnc2c1cnn2-c1ccccc1	5	-3.6*	1.5	6	10
CC(C)CN(CC(C)C)C(=O)CS(=O)(=O)Cc1ccccc1	4	1.2	-0.016	3	1
O=C(Nc1ccc2c(c1)C(=O)N(c1ccccc1)C2=O)C1CCCO1 (configuration not stated)	/	/	0.98	/	/
CCOC(=O)C1CCN(c2c(NCc3ccc(C(=O)NC(C)CC)cc3)c(=O)c2=O)CC1 (configuration not stated)	6	-3.2*	0.16	3	13
CCCc1cc(=O)[nH]c(Nc2ccc(O)cc2)n1	/	/	-0.046	/	/
Cc1nc(N)sc1-c1csc(Nc2ccc(Cl)cn2)n1	3	1.1	4.5*	5	9
COC(=O)c1sccc1NC(=O)Nc1ccc(Cl)c(Cl)c1	/	/	-7.9*	/	/
Cn1c(=O)cc(N)n(Cc2ccccc2)c1=O	/	/	-0.31	/	/
O=C(CCCCCNc1nc(=S)[nH]c2ccccc12)N1CCN(c2ccccn2)CC1	/	-0.0021	2.8*	/	0
Cn1c(C(O)c2ccccc2)nc(Cl)c1Cl (configuration not stated)	-1	-0.007	-0.78	-2	2
O=C(c1cc2ccccc2oc1=O)N1CCN(c2ncccn2)CC1	/	/	2.9*	/	/
CCN1CCN(Cc2nc3c(c(=O)n(C)c(=O)n3C)n2CCc2ccccc2)CC1	6	0.49	-3*	-1	0
Cc1csc(NC(C)c2nc3cc(Cl)c(N4CCCCC4)cc3n2CCOCCO)n1 (configuration not stated)	/	/	-0.77	/	/
CCOC(=O)CSc1nnc(-c2ccco2)n1-c1ccccc1	7	0.59	-0.47	3	10
O=C1C2Sc3[nH]c(=O)sc3C(c3ccccc3)C2C(=O)N1c1ccc(Cl)cc1 (configuration not stated)	/	/	0.25	/	/
Cc1ccc2oc(=O)cc(CN3CCC(C)CC3)c2c1	-2	2.9	-0.33	7	-2
O=C(c1ccc(Br)s1)N1CCN(Cc2ccc3c(c2)OCO3)CC1	9	-1.4	2.1*	4	10
O=C(CCCOc1ccccc1)N1CCN(c2ccccn2)CC1	11	-2.9*	2.4	6	6
COc1ccccc1NC(=O)c1oc2ccccc2c1NC(=O)c1cc(OC)c(OC)c(OC)c1	0	14*	/	7	-2
SMILES	ROCK2 inh	D1 mod	DAT uptake mod	JNK3 blocker	PKA inh
CC(Oc1c(Cl)cccc1Cl)C1=NCCN1 (configuration not stated)	/	/	0.55	/	/
c1coc(CNc2nc3nonc3nc2NCc2ccco2)c1	4	-0.84	-0.91	-6	10
CN(C)C=NC(=O)/C(C#N)=C1\CCc2ccccc2N1	4	0.62	-0.11	47*	4
CCN(CC)c1ccc2cc(NC(=O)CCC(=O)O)c(=O)oc2c1	-1	-7.7*	-0.41	-14	-5
CC(C)(C)c1ccc(-c2noc(CCC(N)=O)n2)cc1	7	-3.5*	1.4	-4	10
CCCCC(=O)Nc1nc(C)c(-c2csc(Nc3ccccc3OC)n2)s1	/	/	2.8*	/	/
COc1cc(CCC(=O)N2CCN(c3ccc(N4CCOCC4)nn3)CC2)cc(OC)c1OC	-1	-0.54	/	4	4
COC(=O)CCC(=O)OC1(C)C(=O)C=C2C=C(C3CC3)N(Cc3ccccc3)C=C2C1=O (configuration not stated)	/	/	-2.3*	/	/
O=C1CCCc2nn(-c3ccccc3)c(-c3ccncc3)c21	2	-0.026	0.082	30*	6
O=C(Cc1ccccc1)Nc1ccccc1N1CCOCC1	/	/	0.26	/	/
CC1(C)OC(=O)C(=CNc2cccc(C(=O)O)c2)C(=O)O1	-12	-0.1	-7*	-16	-5
Cc1c(NC(=O)OCCSc2nc(N(C)C)nc(N(C)C)n2)sc(=S)n1C	/	/	-0.13	/	/
c1ccc(Nc2cc(Nc3ccccc3)[nH]n2)cc1	-1	-0.0087	2.2	-1	-1
CN1CC=C2C(C#N)=C(N)C(C#N)(C#N)[C@H](c3ccoc3)[C@H]2C1	/	/	0.11	/	/
OCCNc1cc(-n2nc(-c3ccccc3)cc2-c2ccccc2)ncn1	-4	1.6	3.7*	-3	-1
COc1ccc(C(=O)OCC(=O)c2cc(OC)ccc2OC)c(OC)c1	/	0.017	-0.64	/	-7
Cc1csc(C(C#N)C(=O)c2cc3ccccc3o2)n1 (configuration not stated)	/	-3.8*	-0.65	/	6
COC(=O)c1cc(NC(=O)CC2SC(=Nc3ccccc3)N(CCc3c[nH]c4ccccc34)C2=O)cc(C(=O)OC)c1 (configuration not stated)	/	/	-0.17	/	/
O=C(O)CCSc1nc2ccccc2s1	6	-6.5*	-0.29	0	9
COc1ccccc1NC(=O)Cn1cnc2sc(C(=O)NCc3ccco3)c(C)c2c1=O	/	-0.21	1.9*	/	4
O=C(CCCc1c[nH]c2ccccc12)N1CCN(c2ccc(N3CCOCC3)nn2)CC1	-2	0.014	2.5*	-6	3
CCOC(=O)c1ccc(N2C(=O)CC(N3CCN(C(=O)c4ccco4)CC3)C2=O)cc1 (configuration not stated)	4	-0.42	2.6*	-1	3
CCOC(=O)C1=C(N)n2c(s/c(=C\c3cccnc3)c2=O)=C(C(=O)OCC)C1c1cccnc1 (configuration not stated)	3	1.1	/	-2	9
c1ccc(-c2noc(-c3ccc4c(c3)OCO4)n2)nc1	-44	-8.3*	0.32	5	-35
O=C(OC1CCCCC1)c1ccc2c(c1)C1C=CCC1C(C(=O)O)N2 (configuration not stated)	-4	/	/	2	1
SMILES	ROCK2 inh	D1 mod	DAT uptake mod	JNK3 blocker	PKA inh
CCCCn1c(SCC(=O)c2ccccc2)nc2c1c(=O)[nH]c(=O)n2C	-4	0.42	-0.16	-7	-6
Cc1ccc2oc(=O)c3cnn(CC(=O)N4CCCc5ccccc54)c3c2c1	3	1.6	-0.2	5	3
O=C(CC(Nc1ccccc1)C(=O)O)c1ccccc1 (configuration not stated)	/	/	2.9*	/	0
COC(=O)[C@H]1C[C@@H]1[C@H](NC(=O)c1cc(C)on1)c1ccccc1	/	/	-1.4	/	/
CCCCC1CC1C(=O)Nc1ccc(OC)c(OC)c1 (configuration not stated)	8	/	0.13	0	6
CCCN1CCN(CCCNC(=O)c2cc3c(=O)n(C)c4ccccc4c3n2C)CC1	-4	-0.0064	-0.31	5	1
CSc1sc(C(=O)O)c(C)c1C(C)=O	/	/	-0.58	/	/
